PubChem BioAssay (EPA / NIEHS)
Calls of active or inactive are those of the source. How the source made its calls: active means hit-call score of the fitted dose curve at least 0.9, where 1 is the maximum; inactive means score below 0.9.

read-out: CD38, CD38 (gene 952); assay: BSK_SAg_CD38: BioMAP Diversity Plus: SAg Assay for CD38 Biomarker Activity (AID 2283087); conditions: primary human HUVEC with PBMC; actives raise or lower the signal
Protocol: BSK_SAg is a cell-based, multiplexed-readout assay that uses umbilical vein endothelium and peripheral blood mononuclear cells, a human vascular primary cell co-culture, with measurements taken at 24 hours after chemical dosing in a 96-well plate.BSK_SAg_CD38 is one of 10 assay component(s) measured or calculated from the BSK_SAg assay. It is designed to make measurements of enzyme-linked immunosorbent assay, a form of binding reporter, as detected with fluorescence intensity signals by Enzyme-linked immunosorbent assay technology.Data from the assay component BSK_SAg_CD38 was analyzed into 1 assay endpoint. This assay endpoint, BSK_SAg_CD38, was analyzed with bidirectional fitting relative to DMSO as the negative control and baseline of activity. Using a type of binding reporter, gain or loss-of-signal activity can be used to understand changes in the signaling as they relate to the gene CD38. Furthermore, this assay endpoint can be referred to as a primary readout, because this assay has produced multiple assay endpoints where this one serves a signaling function. To generalize the intended target to other relatable targets, this assay endpoint is annotated to the cytokine intended target family, where the subfamily is other cytokine.
The levels of cell surface (or secreted, indicated by the prefix "s") biomarker endpoints were measured by ELISA. Overt cytotoxicity to cells in confluent adherent cultures (all systems other than the BT system) was assessed by measuring total protein levels using sulforhodamine B (SRB) staining in parallel cultures at the time of biomarker measurements, indicated as SRB endpoints. For proliferation assays for adherent cell types, individual cell types are cultured at sub-confluence and relative cell numbers quantified by SRB staining at time points optimized for each system (48 h: 3C and CASM3C systems; 72 h: BT and HDF3CGF systems; 96 h: SAg system). SRB was performed by staining cells with 0.1% SRB after fixation with 10% TCA and reading wells at 560 nm.Viability and proliferation of PBMC (T cells) was quantified by Alamar Blue reduction for the SAg and BT systems. For PBMC viability (referred to as PBMC Cytotoxicity within the assay endpoint names), cells were plated (75,000/well in a 96-well plate) and then chemical samples added for 1 h before addition of activators, SEB and TSST-1 (20 ng/mL final concentration each). Cells were incubated for 90 h. Then, Alamar Blue (20 uL/well) (Invitrogen, Cat DAL1100) was added for 6 h, and the plates were read with a fluorescence microplate reader at 546/580 nm (excitation/emission). For PBMC proliferation, cells were plated and activated as above but incubated for only 16 h prior to addition of Alamar Blue. Plates were read after 6 h.

SMILES | outcome | AC50
CCO[Si](CCCNC(N)=O)(OCC)OCC | inactive | 
CC(C)(C)c1cc(/C=C2\SC(N)=NC2=O)cc(C(C)(C)C)c1O |  | 12.2 µM (active)
COc1ccc2cc(S(=O)(=O)N[C@H](CC(=O)N[C@H](Cc3ccc(CN4[C@H](C)CCC[C@@H]4C)cc3)C(=O)N(C)C(C)C)c3ccc4c(c3)OCO4)ccc2c1 |  | 26.2 µM (active)
CCCCCCCCCCCCO |  | 34.7 µM (active)
COc1cccc([C@H](O)C2CCN(CCc3ccc(F)cc3)CC2)c1OC | inactive | 
O=C(O)Cc1cc(I)c(Oc2ccc(O)c(I)c2)c(I)c1 | inactive | 
CC1(C)NC(=O)N(c2ccc([N+](=O)[O-])c(C(F)(F)F)c2)C1=O | inactive | 
Clc1ccccc1C(c1ccccc1)(c1ccccc1)n1ccnc1 |  | 25.9 µM (active)
CCCOC(=O)c1cc(O)c(O)c(O)c1 | inactive | 
Cc1ccc2oc(CN(Cc3ccccc3)C(=O)Nc3c(F)cc(F)cc3F)c(-c3ccc(Cl)cc3)c2c1 | inactive | 
Clc1cc(Cl)c2c(c1)N=C1CCCCCN1C2 | inactive | 
CC(C)(C)c1csc(-c2cc3cc(OCc4ccccc4CC(=O)O)ccc3o2)n1 |  | 17.9 µM (active)
OCCO | inactive | 
CCN(CC)C(=O)c1cc(S(=O)(=O)Cc2ccccc2)c(N2CCC(c3ccccc3)CC2)cc1N(CC)CCN(C)C |  | 9.58 µM (active)
Cc1oc2c(NC(=O)c3c(Cl)cccc3Cl)cccc2c1C(C)(C)O |  | 21.3 µM (active)
CC[C@@H]1C[C@H](N(Cc2cc(C(F)(F)F)cc(C(F)(F)F)c2)C(C)=O)c2cc(C(F)(F)F)ccc2N1C(=O)OC(C)C | inactive | 
Cc1ncc(CO)c(CO)c1O | inactive | 
O=C1c2ccccc2C(=O)N1CCc1noc(-c2ccc(CN3CCCCCC3)s2)n1 | inactive | 
Cc1cc(F)ccc1-c1cc(N2CC[C@@H](O)[C@H]2CO)ncc1N(C)C(=O)C(C)(C)c1cc(C(F)(F)F)cc(C(F)(F)F)c1 |  | 10.2 µM (active)
O=C1O[C@H]([C@@H](O)CO)C(O)=C1O | inactive | 

SMILES | outcome | AC50
C[C@]12CC[C@@H]3c4ccc(O)cc4CC[C@H]3[C@@H]1CCC2=O | inactive | 
CCCCCCCC[Si](OCC)(OCC)OCC |  | 20 µM (active)
Cc1ccc(C(C)C)cc1 | inactive | 
CCCC(=O)OCCC(C)C | inactive | 
O=C(O)c1ccccc1C(=O)OCc1ccccc1 | inactive | 
Cc1cn([C@H]2C[C@H](N=[N+]=[N-])[C@@H](CO)O2)c(=O)[nH]c1=O | inactive | 
Oc1ccccc1 | inactive | 
O=C1CCC(C2CCCCC2)CC1 | inactive | 
CC(=O)N1CCN(c2ccc(OC[C@H]3CO[C@](Cn4ccnc4)(c4ccc(Cl)cc4Cl)O3)cc2)CC1 |  | 27.4 µM (active)
COc1cc(C(=O)NC2CCN(C)CC2)ccc1Nc1ncc2c(n1)N(C1CCCC1)CC(F)(F)C(=O)N2C |  | 11.6 µM (active)
CN(C[C@@H](CC[N+]12CCC(C3CCCCC3)(CC1)CC2)c1ccc(Cl)c(Cl)c1)C(=O)c1cc(C(F)(F)F)cc(C(F)(F)F)c1 |  | 13.3 µM (active)
O=C=NCCCCCCN=C=O | inactive | 
O=c1[nH]sc2ccccc12 |  | 8.45 µM (active)
c1ccc(C[n+]2cccc3ccccc32)cc1 | inactive | 
Cc1cccc2ccccc12 | inactive | 
O=C(Nc1ccc(Cl)cc1)Nc1ccc(Cl)c(Cl)c1 |  | 2.11 µM (active)
CC(C)(O)c1ccc(CNC(=O)c2cccnc2Oc2ccc3nonc3c2)cc1 | inactive | 
CN(C)c1ccc(C(=C2C=CC(=[N+](C)C)C=C2)c2ccc(N(C)C)cc2)cc1 |  | 1.01 µM (active)
CCCCCCCCOC(=O)c1cc(O)c(O)c(O)c1 |  | 13.1 µM (active)
CCCCCCCCCCCO | inactive | 
